# Reference: PubChem BioAssay AID602125 (The Scripps Research Institute Molecular Screening Center, 2011)
# Among all 1,300 compounds or so, about 110 (8.5%) were called active. Not all results are given here. Values without a mark were called inactive. Rule as the data show it: active = inhibition above about 6.5%; inactive = the rest.
# Assay: GFP fluorescence inhibitors and quenchers, artefact control for Rin1-Abl interaction inhibitor project, biochemical (AID 602125);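 also: ABL1-eGFP fusion protein alone without its partner RIN1-SBP; 0% = protein with vehicle and 100% = wells lacking protein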
# Settings: inhibitors/quenchers counterscreen, at 6.75 µM, hits give high values
row,SMILES,inhibition
1,NC1=CC(=O)C(=O)c2cccnc21,8.89% (active)
2,CCOC(=O)CN(C(=O)COc1nc(C)cc(C)c1C#N)c1ccc(Cl)cc1,-1.77%
3,O=c1c2c(nc3n1CCCCC3)sc1c(O)cccc12,0.41%
4,O=c1ccc2c(-c3ccccc3S(=O)(=O)O)c3ccc(O)c(O)c3oc-2c1O,60.6% (active)
5,CCOc1ccc(S(=O)(=O)N2CCCCC2)cc1NC(=O)CN1CCCC1c1cccs1 (configuration not stated),-2.43%
6,Cc1cccc(N(C)C(=O)CN2C(=O)COc3ccc(S(=O)(=O)N4CCCCCC4)cc32)c1,-2.16%
7,CCOc1ccc(-n2c(SCC(=O)NC3CCS(=O)(=O)C3)nnc2-c2cccnc2)cc1 (configuration not stated),-0.86%
8,O=C(Nc1ccc(S(=O)(=O)Nc2ncccn2)cc1)c1cncc(Br)c1,0.85%
9,CSc1ncnc2c1ncn2CC(=O)C1CCC2C3CCC4=CC(=O)CCC4(C)C3CCC12C (configuration not stated),0.43%
10,CC(=O)NC(c1cccs1)c1cc(Br)c2cccnc2c1O (configuration not stated),4.24%
11,CC(OC(=O)c1ccccc1NCCO)C(=O)Nc1ccnn1C(C)C (configuration not stated),0.13%
12,CCOC(=O)N1CCN(C(=O)C2CCN(c3ncnc4c3sc3cccc(F)c34)CC2)CC1,1.39%
13,CCc1cc2c(N3CCN(c4nnc(CC)s4)CC3)ncnc2s1,-3.38%
14,C=C1c2c(Cl)ccc(O)c2C(O)=C2C(=O)[C@]3(O)C(O)=C(C(N)=O)C(=O)[C@@H](N(C)C)[C@@H]3[C@@H](O)C12 (some centres not stated),14.2% (active)
15,C[C@@H]1CN([C@H](C)CO)S(=O)(=O)c2ccc(C#C[C@@H](C)O)cc2O[C@@H]1CN(C)Cc1ccc(-c2ccccc2)cc1,-1.52%
16,COC(=O)c1ccc(COC(=O)C2CCN(S(=O)(=O)c3c(Cl)cccc3Cl)CC2)o1,1.86%
17,Cc1c(CC(=O)N2CCN(C(=O)C3COc4ccccc4O3)CC2)c(=O)oc2c(O)c(O)ccc12 (configuration not stated),21.4% (active)
18,Nc1nc2n(n1)C(c1ccco1)CC(c1ccc(Cl)c(Cl)c1)N2 (configuration not stated),-3.07%
19,O=C(NNc1c2ccccc2nc2ccccc12)c1cc2ccccc2cc1O,2.7%
20,CN(Cc1c(F)cccc1Cl)C(=O)CNC(=O)c1ccc2c(c1)OCO2,0%
21,Cc1ccccc1C(=O)N1CCC(C(=O)Nc2ccc(S(=O)(=O)N(C)C(C)C)cc2)CC1,0.2%
22,COCCNC(=O)Nc1ccc2nc(-c3ccco3)c(-c3ccco3)nc2c1,15.8% (active)
